The values that follow are results of earlier work, collected in PubChem BioAssay AID977608.

Screen size: about 4,300 compounds; about 4,300 (100%) were called active. No cut-off is given here; in the data, nearly all actives have IC50 up to about 1400 µM. The set was probably picked from earlier hits. The list shows a part of the results.

A short description of the series: protein-ligand inhibition affinities from structures – PDB-derived complexes (AID 977608).

For the compound `C/C(=N\O)c1ccc(O)cc1O`, the IC50 (literature IC50, protein: SERINE/THREONINE-PROTEIN KINASE CHK2, PDB entry 4bdb) is 85.6 µM (active).
For the compound `COc1ccc(C[C@H](NC(=O)[C@@H](C)NC(=O)CN2CCOCC2)C(=O)N[C@@H](CC2CCCCC2)[C@@H](O)[C@H](C)CO)cc1`, where the note is “literature IC50, protein: yCP, PDB entry 4qls”, the IC50 is 0.036 µM (active).
Turning to `COc1ccc(C[C@H](NC(=O)[C@H](C)NC(=O)CN2CCOCC2)C(=O)N[C@@H](CC2CCCCC2)[C@@H](O)[C@H](C)CO)cc1`, the IC50 (literature IC50, protein: yCP, PDB entry 4qlq) is 0.0066 µM (active).
For the compound `O=C(COc1ccccc1[P+](O)(O)O)NC1CCCC1`, where the note is “literature IC50, protein: 14-3-3 protein sigma, PDB entry 4dhn”, the IC50 is 128 µM (active).
For `O=C(COc1ccccc1[P+](O)(O)O)NC1CCCCC1`, the IC50 (literature IC50, protein: 14-3-3 protein sigma, PDB entry 4dht) was 15 µM (active).
As to `O=C(CS)NCCCCCC(=O)Nc1ccccc1`, the IC50 (literature IC50, protein: Schistosoma mansoni histone deacetylase 8, HDAC8, PDB entry 4cqf) is 50 µM (active).
In the case of `C[C@@H](O)[C@H](NC(=O)Cc1cc(Cl)cc(Cl)c1)C(=O)NCC(=O)NCC=N`, the IC50 (literature IC50, protein: Protease AVP8, PDB entry 4piq) is 0.08 µM (active).
`CC(=O)Nc1cccc(C2=CC(C)N(O)c3ccccc32)c1` (stereo not drawn): the IC50 (literature IC50, protein: Bromodomain-containing protein 4, PDB entry 4meo) is 250 µM (active).
`N=C1C(NS(=O)(=O)c2ccccc2)C(=O)NC(=O)N1Cc1ccccc1` (stereo not drawn): the IC50 runs as follows: (literature IC50, protein: Glucose-1-phosphate thymidylyltransferase (RmlA), PDB entry 3zlk) 1.32 µM (active); (literature IC50, protein: Glucose-1-phosphate thymidylyltransferase (RmlA), PDB entry 4ASP) 1.32 µM (active).
As for `C/C(=C\Cc1c(O)c(Cl)c(C)c(C=O)c1O)CC/C=C(\C)[C@H](C)O`, the IC50 (literature IC50, protein: Alternative oxidase, mitochondrial, PDB entry 3vva) is 0.00048 µM (active).
Regarding `CCc1nc(N)nc(N)c1-c1ccc(NCc2cc(F)cc(F)c2)cc1`, the IC50 (literature IC50, protein: human Renin, PDB entry 2g24) was 4 µM (active).
As for `N#Cc1csc(NC(=O)CN2C(=O)CCc3ccccc32)c1-c1ncn[nH]1`, where the note is “literature IC50, protein: Mitogen-activated protein kinase 10, PDB entry 3rtp”, the IC50 was 0.007 µM (active).
As for `CC(C)C[C@H](NC(=O)[C@H](C)NC(=O)[C@H](CC(N)=O)NC(=O)[C@H](CCC(=O)O)NC(=O)[C@@H](NC(=O)[C@H](C)NC(=O)[C@@H](NC(=O)[C@H](Cc1cnc[nH]1)NC(=O)[C@@H](N)CO)C(C)C)C(C)C)C(=O)O`, the IC50 (literature IC50, protein: HLA class I histocompatibility antigen, B-39 alpha chain, PDB entry 4o2e) is 0.01 µM (active).
Turning to H-HVAVENAL-OH, under “literature IC50, protein: HLA class I histocompatibility antigen, B-39 alpha chain, PDB entry 4o2f”, the IC50 is 0.387 µM (active).
Regarding `O=C(CC[C@H](NC(=O)c1ccc(C#Cc2ccccc2)cc1)C(=O)NO)NCCCO`, the IC50 (literature IC50, protein: UDP-3-O-[3-hydroxymyristoyl] N-acetylglucosamine deacetylase, PDB entry 4j3d) was 0.0053 µM (active).
With `CCCCn1c(-c2c(C)ccc3[nH]ncc23)c[n+]2c3c(=O)[nH]c(=O)n(C)c3[nH]c12`, where the note is “literature IC50, protein: EPH receptor A3, PDB entry 4gk4”, the IC50 was 0.014 µM (active).
Regarding H-AAAAAAA-OH, under “literature IC50, protein: Insulin-degrading enzyme(IDE), PDB entry 2jbu”, the IC50 was 400 µM (active).
As for `COc1ccc2c(c1)C1=NN(C(=O)CO)[C@H](c3ccc(OC(F)(F)F)c(F)c3)[C@@H]1CC2`, the IC50 (literature IC50, protein: Receptor-interacting serine/threonine-protein kinase 1 (C34A, C127A, C233A, C240A mutation), PDB entry 4iti) was 0.44 µM (active).
Take `O=C(O)/C(S)=C/c1c(Cl)ccc(Cl)c1Cl`: the IC50 (literature IC50, protein: Beta-lactamase 2 BcII MBL, PDB entry 4tyt) was 0.02 µM (active).
As for `CC(C)C[C@H](C[P+](O)(O)[C@@H](N)CCc1ccccc1)C(=O)N[C@@H](Cc1c[nH]c2ccccc12)C(N)=O`, for the setting “literature IC50, protein: Endoplasmic reticulum aminopeptidase 2, PDB entry 4jbs”, the IC50 was 0.011 µM (active).
Turning to `O=C1NCc2ccc(Cl)cc21`, the IC50 (literature IC50, protein: Chymase, PDB entry 4k5z) was 1000 µM (active).
`O=C(c1ccc(O)cc1)N1CCOCC1`: where the note is “literature IC50, protein: Heat shock protein HSP 90-alpha, PDB entry 4egh”, the IC50 is 550 µM (active).
As to `N=Cc1ncc(C(=O)NCc2ccccc2)cn1`, the IC50 (literature IC50, protein: Protease AVP2, PDB entry 4pid) is 24 µM (active).
For `COc1cccc(C(=O)c2nonc2N)c1`, the IC50 (literature IC50, protein: Adenylate cyclase type 10 hsolAC, PDB entry 4oym) was 11 µM (active).
Consider `Nc1nonc1C(=O)c1ccccc1`, for which the IC50 (literature IC50, protein: Adenylate cyclase type 10 hsolAC, PDB entry 4oyi) is 19 µM (active).
Regarding `CCOC(=O)COc1cccc(C(=O)c2nonc2N)c1`, the IC50 (literature IC50, protein: Adenylate cyclase type 10 hsolAC, PDB entry 4oyb) is 1.6 µM (active).
With `Nc1nonc1C(=O)c1cccc(OCc2nc3ccccc3[nH]2)c1`, the IC50 (literature IC50, protein: Adenylate cyclase type 10 hsolAC, PDB entry 4oya) was 0.36 µM (active).
